About 2,400 (0.67%) of roughly 360,000 compounds were called active. Cut-off read from the data, not from the text of the source: active = enhancement above about 30%; inactive = the rest. The full list was thinned out, with actives kept by preference.
target: Thyrotropin-releasing hormone receptor (Homo sapiens) (UniProt P34981); experiment: qHTS for Small Molecule Agonists and Allosteric Enhancers of Human TRH Receptor: Primary Screen for Enhancers; conditions: TRHR cells, fluo-8 calcium fluorescence, EC20 TRH enhancement; at 2 µM; hits give high values; note: 0% is about no effect
Sequence (P34981 whole entry, looked up): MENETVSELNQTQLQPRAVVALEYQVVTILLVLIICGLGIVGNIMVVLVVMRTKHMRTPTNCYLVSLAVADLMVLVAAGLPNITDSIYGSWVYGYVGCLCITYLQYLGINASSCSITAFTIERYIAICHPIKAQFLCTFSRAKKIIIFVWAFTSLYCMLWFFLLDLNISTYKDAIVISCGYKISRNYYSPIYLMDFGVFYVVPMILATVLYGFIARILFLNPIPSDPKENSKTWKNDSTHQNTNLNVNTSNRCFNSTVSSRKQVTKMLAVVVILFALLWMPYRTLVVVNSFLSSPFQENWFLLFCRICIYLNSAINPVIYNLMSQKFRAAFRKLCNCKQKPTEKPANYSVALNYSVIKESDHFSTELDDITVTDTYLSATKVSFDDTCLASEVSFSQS
Summary of the method: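 Enhancer read-out: after compound pinning and an initial kinetic agonist-mode read, an EC20 of TRH (10 nM final) was injected and fluo-8 calcium signal (Ex 480/Em 530) followed at 1 s/cycle for 100 cycles in TRHR-expressing cells.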

enhancement, active:
Oc1c(Br)cccc1/C=N/Nc1c(F)c(F)c(F)c(F)c1F 35.3%
COc1c(Cl)cc(C(=O)N(Cc2ccccc2F)C2CCS(=O)(=O)C2)cc1Cl (centres undefined) 34%
O=C(/C=C/c1ccc(Cl)c([N+](=O)[O-])c1)c1cccnc1 36.2%
CN1CCN(S(=O)(=O)c2ccc(N3CCN(S(=O)(=O)c4cccs4)CC3)nc2)CC1 39.6%
CCCNC(=O)c1ccc(N2CCC3(CC2)CC(c2cccc(Br)c2)=NO3)c(NC(=O)c2ccco2)c1 35.5%
CCC(CC)c1nnc(NC(=O)C2=COCCO2)s1 36.4%
CCOC(=O)CSc1nccc(N(C)C)c1C#N 36.1%
COc1ccc(-c2[nH]c3c(c2-c2c(-n4cccc4)n(C)c(=O)n(C)c2=O)c(=O)n(C)c(=O)n3C)cc1 31.9%
CC(=O)c1cc(NC(=O)c2ccccc2)c(=O)oc1/C=C/N(C)C 31.6%
CC(C)C1Nc2c(C(=O)O)cccc2C(Nc2ccccc2C(=O)O)C1(C)C (centres undefined) 30.3%
COc1cccc(CN(C)CC(=O)Nc2sc3c(c2C#N)CCC3)c1 40.2%
Cc1cc(C)c(NC(=O)CCc2c(C)nc3c(c(C)nn3C(C)(C)C)c2C)c(C)c1 31%
COc1ccc(Cl)cc1NC(=O)CN(C)Cc1ccc(OC)c(OC)c1 56.6%
Cc1ccc(NC(=O)CSc2nc3c([nH]c4ccccc43)c(=O)n2-c2ccccc2)c(C)c1 39.6%
Cc1ccc(C(=O)Nc2cc3c(cc2N2CCCC2)n(C)c(=O)c(=O)n3C)cc1 32.4%
CN1C(=O)c2cccc3c(N)ccc(c23)C1=O 50.3%
Cc1ccc(Cl)c(OCC(=O)N2CCc3ccccc3C2)c1 61.4%
O=C(NCC(=O)N(CC1CCCO1)C(C(=O)NC1CCCCC1)c1ccccc1)c1ccco1 (centres undefined) 35.9%
O=S(=O)(c1ccc(Br)cc1)c1nc(-c2ccccc2)oc1NCc1cccnc1 31.2%
COc1cccc(C(=O)NCCSc2ccc(Br)cc2)c1 31.9%

enhancement, inactive:
CC(=O)N1CCN(C(=O)c2cc(-c3ccc(Cl)s3)nc3ccccc23)CC1 2.16%
C=CCOc1cccc(C2NC(=O)c3ccccc3O2)c1 (centres undefined) -1.8%
O=C(c1ccc2c(c1)N(Cc1ccccc1F)C(=O)c1ccccc1S2(=O)=O)N1CCOCC1 16.1%
CCc1ccc(NC(=O)c2cc3c(=O)n(Cc4cccnc4)ccc3nc2C)cc1 3.22%
C/C(=N/NC(=O)CN1CCN(S(=O)(=O)c2ccc(Br)cc2)CC1)c1ccncc1 1.09%
COc1ccc2oc(=O)c(-c3cn4c(n3)sc3cc(OC)ccc34)cc2c1 1.26%
Cc1c(C(=O)NCc2ccccc2Br)oc2ccc3c(c12)C(=O)CC(C)(C)O3 -2.29%
O=C(CNC(=O)c1ccc(Cl)c(C(F)(F)F)c1)OC(C(=O)Nc1cc(C(F)(F)F)ccc1Cl)c1ccccc1 (centres undefined) -3.64%
COC(=O)c1cccc(Cn2nnc3sc4c(c3c2=O)CCC(C(C)(C)C)C4)c1 (centres undefined) -1.23%
COc1ccc(N(C(=O)CNC(=O)c2ccco2)C(C(=O)NCC2CCCO2)c2ccccc2)cc1Cl (centres undefined) -16.4%
Cc1ccc(N(C(=O)CNC(=O)c2ccco2)C(C(=O)NC2CCCC2)c2ccncc2)cc1 (centres undefined) 0.937%
CC(C)(C)OC(=O)N1CCC(c2c(C(=O)N3CCN(c4cccc(Cl)c4)CC3)cnn2-c2cccc(Cl)c2)CC1 -12.3%
COc1ccc(N=Nc2c(-c3ccc(OC)cc3)[nH]oc2=O)cc1 5.67%
CCc1[nH]nc(C(=O)N2CCCC(CO)(Cc3ccc(F)cc3F)C2)c1C (centres undefined) -3.46%
COc1ccccc1CNC(=O)c1ccc(-n2c(C)cc3c2CCCC3)cc1 -0.647%
CC(=O)c1ccc(N2CCN(C3C(=O)c4ccccc4N3C(C)=O)CC2)cc1 (centres undefined) -5.78%
COc1cccc(-n2cc(C(=O)NCc3cccc(Cl)c3)c3ccccc3c2=O)c1 -3.45%
O=C(CN1CCN(c2ccccn2)CC1)NCc1cccs1 17.1%
Cc1ccc(S(=O)(=O)NC(N)=NCCC[C@@H](NC(=O)CNC(=O)c2ccccc2)C(=O)Nc2cc(C(F)(F)F)ccc2Cl)cc1 2.23%
COc1ccc(Cl)cc1NC(=O)CN(C)CC(=O)Nc1ccc2c(c1)OCO2 -3.24%
COc1ccc(S(=O)(=O)c2cn(C)c3cc(N4CCCCC4)c(F)cc3c2=O)cc1 7.82%
CC1=CC(C)(C)N(C(=O)CSc2nccn2C)c2cc(C)ccc21 -7.93%
Cc1c(CNC2CCCCC2)c(C(=O)O)c(C)n1Cc1cccc(Cl)c1 -4.62%
COc1cc(Cl)c(NC(=O)C(NS(=O)(=O)c2cccs2)C(C)C)c(OC)c1 (centres undefined) 8.88%
CC(C)(C)c1ccc(C(=O)N2CCC(c3nc(-c4ccc(S(=O)(=O)N5CCCC5)cc4)no3)CC2)cc1 -2.71%
Cc1cccc(Cc2c(C)nc3nc(SCc4ccccc4Cl)nn3c2C)c1 -3.69%
Cc1nnc(SCC(=O)Nc2cccc(N)c2)n1-c1ccccc1 3.5%
CN(Cc1ccccc1)c1ccc(-c2nc(-c3ccccc3)no2)cc1[N+](=O)[O-] 5.53%
COc1cc(OC)cc(C(=O)Nc2ccc3nc(Nc4cccc(C(F)(F)F)c4)cc(C)c3c2)c1 -5.96%
CN(CC(=O)Nc1ccccc1C(F)(F)F)C(=O)Cc1ccccc1F 1.5%
O=C1COc2ccc(C(=O)COC(=O)c3cccnc3Cl)cc2N1 -8.83%
COc1cc(OC)c(NC(=O)c2c3c(nn2C)-c2ccccc2SC3)cc1Cl 2.77%
Cc1cccc(NC(=O)CN2CCCN(S(=O)(=O)c3ccc(Br)s3)CC2)c1 9.87%
CCOc1ccc(-c2cc3nc(C4CCN(C(=O)OC(C)(C)C)CC4)c(C(=O)Nc4cccc(CC)c4)cn3n2)cc1 12.9%
Cc1cc(C)c2oc(C(=O)Nc3ccc(S(=O)(=O)N(C)c4ccccc4)cc3)cc(=O)c2c1 0.252%
Cc1cccc(Cn2c(CN3CCC(C(=O)NCc4ccccc4Cl)CC3)cc3ccccc32)c1 -3.11%
COc1cc2nc(NCC(C)c3ccccc3)n3nc(-c4ccccc4)nc3c2cc1OC (centres undefined) 15.5%
CCOc1ccc(CNC(=O)c2cc(-c3ccc(Cl)s3)nc3ccccc23)cc1 9.74%
CC(C)(C)n1nc2c(c1NC(=O)c1cc3ccccc3o1)CSC2 1.55%
COc1ccc(C2(O)C(=O)Nc3ccccc32)cc1 (centres undefined) -4.9%
Cn1c(C(=O)N2CCCC(C(=O)NCc3ccccc3)C2)cc2sccc21 (centres undefined) 4.18%
Cc1nc2nc(SCC(=O)NC3CCC(C)CC3)nn2c(C)c1Cc1ccccc1Cl (centres undefined) 3.16%
COc1cccc(N2CC(NC(=O)/C=C\c3ccccc3)CC2=O)c1 (centres undefined) 5.73%
CCOc1ccccc1NC(=O)COc1ccc(S(=O)(=O)N2CCCC2)cc1 19.7%
CCC(=O)Nc1ccccc1C(=O)N1CCN(Cc2ccccc2)CC1 8.38%
COc1ccc(CCNC(=O)c2cn(C)c3ccc(S(=O)(=O)N(C)C4CCCCC4)cc3c2=O)cc1OC -14.3%
Cc1nn(Cc2ccc(F)cc2)c(C)c1NC(=O)c1cc(CC(C)C)on1 -1.79%
COC(=O)c1c(NC(=O)C(C)Oc2ccc(Cl)c(C)c2)sc(C)c1C (centres undefined) -3.22%
COc1cccc(NC(=O)c2csnn2)c1 1.76%
CCOc1ccc(NC(=O)CSc2c3c(nc4ccccc24)CCCC3)cc1 -3.93%
CCc1nc2ccccc2c(C(=O)OC2CCCCC2=O)c1C (centres undefined) -2.51%
CCOc1ccc(CNC(=O)c2ccc3nc(CC)c(CC)nc3c2)cc1OC 1.32%
N#Cc1nc(Nc2cccc(Cl)c2)nc(NC2CCCC2)n1 -7.23%
CCOc1ccc(CCNC(=O)c2ccc3c(c2)sc2nc(-c4ccc(F)cc4)cn23)cc1OCC 0.915%
CCOC(=O)c1c(-c2ccc(OC)cc2)oc2ccc(OCc3ccc(C(=O)OC)cc3)cc12 -1.96%
O=C(COc1ccccc1Cl)N1CCCCCCC1 -0.869%
COc1ccccc1N1CCN(c2ncnc3onc(-c4cccc(Cl)c4)c23)CC1 -1.85%
COc1ccccc1-c1cc2nc(C)c(CCC(=O)O)c(C)n2n1 5.74%
CCCn1c(C2CCCN2c2nc(-c3ccc(OC)cc3)cs2)nc2ccccc21 (centres undefined) -1.81%
CCOc1cc(-c2nnc(SCC(=O)NC3CCCCC3)nc2-c2ccc(OC)c(OCC)c2)ccc1OC -3.44%
CCOc1ccccc1CNC(=O)c1ccc(-n2c(C)cc3c2CCC(C)C3)cc1 (centres undefined) -0.716%
CCNC(=O)c1ccc(OCC(=O)Nc2ccc(F)cc2)c(OC)c1 13.5%
COc1ccc(Nc2cc(=O)n(-c3ccccc3)c3c2c(=O)n(C)c(=O)n3C)cc1 -11.6%
CCC(C)NC(=O)c1ccc(NC(=O)CC2SC(N3CCCCC3)=NC2=O)cc1 (centres undefined) -8.07%
Cc1oc2ccc(O)c(CN3CCOCC3)c2c1C(=O)Nc1cccc(Cl)c1C -0.894%
CCn1c(SCC(=O)Nc2nccs2)nnc1-c1ccncc1 1.36%
COC(=O)c1ccc(NC(=O)CCc2c(C)nc3c(c(C)nn3-c3ccc(C)cc3)c2C)cc1 0.187%
Cc1c(CNC(C)c2ccccc2)c(C(=O)O)c(C)n1Cc1c(F)cccc1Cl (centres undefined) 0.16%
CCN1CCN(C(=O)C2(NC(=O)Nc3cccc(F)c3)CCCCC2)CC1 1.28%

Source: PubChem BioAssay AID493056 (National Center for Advancing Translational Sciences (NCATS), 2011)
